The list is not random: actives were taken first. Their share in the collection is about 4.1%.
ABHD5 PLIN5 PPI: ABHD5-PLIN5 protein interaction inhibition; Q00G26+Q8WTS1; Split G. princeps luciferase complementation, luminescence, 4 h; inhibition, % at 4 µM; hit rate 0.78% among 360,000; AID 602281;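 active = inhibition above the mean inhibition across every tested compound plus 3 SD, cut at about 22% in these data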;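 note: 0% = DMSO only wells and the 100% control is not disclosed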
PRMT1 FP inh: PRMT1 (human) inhibition, primary screen | Q99873 | recombinant PRMT1, activity-based probe fluorescence polarization | inhibition, % at 2.79 µM | hit rate 1.3% among 370,000 | AID 652257;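 active = inhibition above about 21% made by adding two undisclosed values, limit read from the data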
Target sequence (Q99873 whole entry, looked up): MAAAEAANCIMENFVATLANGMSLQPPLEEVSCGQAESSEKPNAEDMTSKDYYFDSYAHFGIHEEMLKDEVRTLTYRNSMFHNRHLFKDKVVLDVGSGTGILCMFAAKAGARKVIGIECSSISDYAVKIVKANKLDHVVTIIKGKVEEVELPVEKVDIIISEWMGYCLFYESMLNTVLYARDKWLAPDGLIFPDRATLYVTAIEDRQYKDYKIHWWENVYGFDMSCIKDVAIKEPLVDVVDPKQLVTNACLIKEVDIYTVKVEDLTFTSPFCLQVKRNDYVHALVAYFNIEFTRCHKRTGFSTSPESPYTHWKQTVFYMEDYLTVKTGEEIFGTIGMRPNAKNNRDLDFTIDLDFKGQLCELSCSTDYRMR
LEDGF integ inh: blocks HIV-1 LEDGF/p75-dependent DNA integration; TR-FRET IN-LEDGF/p75 DNA integration, Eu/Cy5; inhibition, % at 3.7 µM; hit rate 0.64% among 370,000; AID 743269;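 active = inhibition above the screen-wide mean plus 3 SD, cut at about 13% in these data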;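 note: signal is the Cy5 over europium emission ratio at 671 and 618 nm; 0% = plate median of compound wells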
UHRF1 MBD2 ctr: human UHRF1 methylated DNA binding inhibitors. UHRF1 binding to methylated oligo, TR-FRET. inhibition, % at 4.4 µM. hit rate 0.75% among 370,000; in the data active = inhibition above about 21%;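 note: UHRF1 SRA domain binding a hemimethylated CpG hairpin DNA probe; 0% = median of test compound wells and 100% = reference inhibitor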
MBD2 inh: inhibitors of human MBD2 binding to methylated oligonucleotide; Q9UBB5; TR-FRET; inhibition, % at 4.4 µM; hit rate 0.31% among 370,000; AID 686964; in the data active = inhibition above about 13%
rCAG RNA binder: r(CAG) repeat RNA binding; TO-PRO-1 dye displacement fluorescence; inhibition, % at 3 µM; hit rate 1.3% among 370,000; AID 651821;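 active = inhibition above the plate cutoff, the mean of all test compounds on that plate plus 3 SD, cut at about 35% in these data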;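 note: 0% = DMSO alone and 100% = 100 µM mitoxantrone as full dye displacement; higher means more dye released from RNA so lower well fluorescence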
Numbers without * were called inactive; / = no result shown.

SMILES	ABHD5 PLIN5 PPI	PRMT1 FP inh	LEDGF integ inh	UHRF1 MBD2 ctr	MBD2 inh	rCAG RNA binder
CCC(C)N(C(=O)CNc1nnnn1-c1ccccc1)C(C)CC (configuration not stated)	/	4.0	-6.4	-0.9	-0.3	-2.8
CSCc1cc(C(=O)NC2CC2)c(N)s1	-12.5	22.5*	-3.1	-0.7	-1.8	3.8
CSc1nnc(-c2cc3c(s2)-c2ccccc2CC3)o1	6.2	1.2	0.0	-1.6	1.5	2.3
COc1ccc(NC(=O)Cn2c(=O)n(CC3CCCO3)c(=O)c3ccccc32)c(OC)c1 (configuration not stated)	9.2	1.5	5.4	21.6*	8.1	-2.7
CN(c1ccccc1)c1ccc(/C=C/[N+](=O)[O-])cc1	87.9*	-9.1	0.4	1.8	6.7	1.2
COc1ccc(-c2noc(C(C)n3nc(C)c([N+](=O)[O-])c3C)n2)cc1OC (configuration not stated)	0.9	-0.7	-4.2	-3.0	4.2	-1.9
CCN(CC)C(=O)c1ncn2c1C(=O)NC[C@@H]2C	/	2.3	-0.8	0.7	-0.5	0.5
COc1ccc(/C=C/C(=O)NCC(=O)N2CCC(N(C)CCN3CCOCC3)CC2)cc1OC	0.8	-1.9	-1.0	22.1*	2.8	0.4
COc1cc(C(=O)Oc2c(OC)cc(C(=S)N3CCOCC3)cc2OC)cc(OC)c1OC	1.0	4.5	-3.4	23.7*	1.9	-5.5
CCCOc1ccc(N2C(=O)CC(SCCN)C2=O)cc1 (configuration not stated)	-4.9	22.4*	-1.9	0.3	-3.5	-1.1
COc1ccc(NC(=O)CSc2nnc(-c3n[nH]c4c3CCC4)n2N)cc1OC	/	-4.4	-3.8	0.4	-0.9	0.3
CCCCNC(=O)NC1CCN(CC(=O)Nc2ccc3c(c2)OCCO3)CC1	/	7.5	-5.8	32.1*	6.3	3.6
CC(C)C[C@H](NC(=O)N1CCn2c1nc1ccccc12)C(=O)NCCc1ccccc1	2.7	-1.8	0.6	51.6*	2.4	-6.1
COc1ccc(-c2cccc(NS(=O)(=O)c3cc([N+](=O)[O-])ccc3C)c2)nn1	2.9	-1.9	3.7	-1.9	2.2	29.4
COC(=O)c1ccc(NC(=O)C2CCCN2C(=O)OCc2ccccc2)cc1 (configuration not stated)	-1.9	-1.6	3.7	23.8*	5.2	0.3
COc1ccc(-c2ccccc2C2Cc3nnccc3CN2)cc1 (configuration not stated)	/	1.9	6.1	-3.7	4.0	5.2
O=C1C(C2=C(O)c3ccccc3C2=O)=Nc2ccccc21	-21.6	21.3*	1.5	-11.7	-21.4	44.1*
CC(=O)OCCC(CC(C)C)NC(=O)[C@H](CC(C)C)NC(=O)OCc1ccccc1 (some centres not stated)	/	-2.8	0.5	-3.2	-1.1	/
O=[N+]([O-])c1ccccc1/C=C/C1Nc2cccc3cccc(c23)N1	/	21.5*	-0.3	-0.7	2.5	22.0
CC(C)Cc1nnc(NC(=O)CCc2c[nH]c3ccccc23)s1	-4.5	5.6	-1.6	25.1*	10.5	-0.7
COc1ccc(OC)c(S(=O)(=O)N(C(C)=O)c2ccc3oc(=O)sc3c2)c1	0.3	53.1*	-4.3	-0.5	-0.1	11.7
C[C@@H]1CN(C(=O)OC(C)(C)C)CCN1c1ccc(N2CCN(Cc3ccccc3)[C@@H](C)C2)c(C#N)c1	/	3.2	-2.8	-1.8	3.0	6.5
CC(=O)c1cccc(NC(=O)C2(c3ccccc3)CC2(Cl)Cl)c1 (configuration not stated)	2.4	-0.7	-0.9	25.2*	3.8	-0.2
CCOC(=O)C1Nc2ccccc2C2C(O)C(O)CC12 (configuration not stated)	-8.2	26.7*	9.7	-3.9	-12.5	43.2*
CC(C)c1nnc(NC(=O)CCS(=O)(=O)Cc2ccccc2)s1	-9.7	3.9	-1.1	-0.6	-6.1	0.4
CCOC(=O)[C@]12CCC=C1N(Cc1ccccc1)C(=O)[C@H](CC(=O)NCCC(C)C)C2	-3.1	1.7	-3.2	23.6*	-3.5	0.7
CCNC(=S)N(CCc1c(C)[nH]c2ccc(Cl)cc12)Cc1ccco1	7.9	1.5	-1.6	-0.8	5.3	2.3
COc1ccc(C(CC(=O)c2ccc(O)cc2)S(=O)(=O)c2ccc(C)cc2)cc1 (configuration not stated)	-2.9	2.4	6.2	3.0	1.8	6.4

Assay outcomes as filed in PubChem.
